In PubChem BioAssay one finds composite z-score and z-score data, which are given here for 17 compounds.

The test system of experiment [1] is XIP peptide (Xip251-270) binding. The experiment can be described thus: small-molecule binders of XIP peptide, primary screen, biochemical, small-molecule microarray, fluorescence 635/667 nm, 0.1 µg/mL protein (AID 1182). Conditions: fluorescent protein binding, 635 nm, higher = more signal, called active from +8 up or from −8 down.
Another experiment deals with XIP peptide (Xip251-270). As to the kind of experiment: small-molecule binders of XIP peptide, primary screen, biochemical, small-molecule microarray, fluorescence 635/667 nm, 0.5 µg/mL protein (AID 1183). Conditions: small-molecule microarray binding, fluorescence 635 nm; higher = more signal.
Experiment [2] can be described thus: Plasmodium falciparum growth inhibition, primary screen, strain 3D7, DAPI fluorescence, 100 nL (AID 1184).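 Further: parasites grown inside human red blood cells in medium with human serum.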 Conditions: P. falciparum 3D7 growth, 3 d, higher = more signal.
Experiment [3] has as its target Homeobox protein Hox-A13 (Mus musculus) (UniProt Q62424). As to the kind of experiment: inhibitors of HoxA13-DNA binding, primary screen, biochemical, fluorescence polarization, labeled oligonucleotide (AID 1185). Conditions: 15 min, higher = more signal, called active from +8 up or from −8 down. For orientation: Polarisation of emitted light reports the rotation of a fluorescent probe.

Experiment [4] can be described thus: inhibitors of hydroxyurea-induced Chk1 phosphorylation, primary screen, imaging, HeLa, phospho-Chk1 antibody, percent positive cells (AID 1186). Conditions: hydroxyurea-induced phospho-Chk1 immunofluorescence imaging, higher = more signal.
The nature of experiment [5]: inhibitors of hydroxyurea-induced Chk1 phosphorylation, primary screen, imaging, HeLa, phospho-Chk1 nuclear intensity (AID 1187). Conditions: hydroxyurea-induced phospho-Chk1 immunofluorescence imaging, higher = more signal.

Each structure is given as a SMILES string. Calls of active or inactive are those of the source. Unless noted, how the calls were made is not given here.

Homeobox protein Hox-A13 (Mus musculus), sequence (Q62424 whole entry, looked up): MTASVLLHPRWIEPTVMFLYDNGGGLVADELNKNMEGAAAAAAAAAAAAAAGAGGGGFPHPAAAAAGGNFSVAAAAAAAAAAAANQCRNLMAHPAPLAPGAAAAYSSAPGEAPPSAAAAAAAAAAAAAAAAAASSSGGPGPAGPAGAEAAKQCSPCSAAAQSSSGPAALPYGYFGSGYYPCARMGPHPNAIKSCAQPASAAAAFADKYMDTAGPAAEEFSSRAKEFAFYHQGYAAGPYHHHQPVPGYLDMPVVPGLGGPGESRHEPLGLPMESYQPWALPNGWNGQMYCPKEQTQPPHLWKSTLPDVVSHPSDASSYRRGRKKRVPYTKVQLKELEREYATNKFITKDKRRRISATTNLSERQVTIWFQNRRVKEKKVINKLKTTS

As for `O=C1C[C@]2(c3ccc([N+](=O)[O-])cc3)C(=O)N(CC(F)(F)F)c3cc(CO)ccc3[C@H]2N1CC12CC3CC(CC(C3)C1)C2`, the composite z-score in experiment [1] was 0.2 (inactive); with XIP peptide (Xip251-270), 0.822. Also, the z-score in experiment [2] is 0.0278; in experiment [3], 0.2 (inactive); in experiment [4] it was -0.151 (inactive); in experiment [5], -0.382 (inactive).
For `COc1ccc(C#Cc2ccc3c(c2)[C@]2(C(=O)N3)[C@H](c3ccc(O)cc3)N3[C@H](c4ccccc4)[C@H](c4ccccc4)OC(=O)[C@H]3[C@@H]2C(=O)NC[C@H](O)c2ccccc2)cc1`, the values for the composite z-score (in experiment [1]; in the experiment with XIP peptide (Xip251-270)) were 0.265 (inactive) and 0.707, respectively. In addition, the z-score in experiment [2] is -1.05; in experiment [3], -0.173 (inactive); in experiment [4], 0.0646 (inactive); in experiment [5] it was 0.385 (inactive).
On to `C=CC[C@@]1(C(=O)N2CCOCC2)N=C(c2ccc(OCCCO)cc2)O[C@@H]1c1ccccc1N=[N+]=[N-]`, for which the composite z-score in experiment [1] is 1.18 (inactive); in the experiment with XIP peptide (Xip251-270), 0.598. Besides, the z-score in experiment [2] was -1.75; in experiment [3], -3.44 (inactive); in experiment [4], -0.217 (inactive); in experiment [5], -0.141 (inactive).
For `C=C[C@@H](COC(C)=O)N(Cc1ccccc1[N+](=O)[O-])S(=O)(=O)c1ccc(Br)cc1`, the composite z-score is 2.18 (inactive) in experiment [1] and 0.387 in the experiment on XIP peptide (Xip251-270). For the same compound, the z-score in experiment [2] was -0.43; in experiment [3] it was -2.89 (inactive); in experiment [4], -0.472 (inactive); in experiment [5], -0.567 (inactive).
As to `C=C[C@H](COC(C)=O)N(Cc1ccc(OC(C)=O)c(OC)c1)S(=O)(=O)c1ccc(Br)cc1`, the composite z-score in experiment [1] is 0.353 (inactive); with XIP peptide (Xip251-270), 0.713. The z-score in experiment [2] was 0.371; in experiment [3], -5.58 (inactive); in experiment [4], -0.245 (inactive); in experiment [5], -0.314 (inactive).
For the compound `COc1ccc(C(=O)Nc2cccc(CN3C(=O)[C@@]4(O[C@@H](CCn5cc(CCO)nn5)[C@H]([Si](C)(C)c5ccc(OC)cc5)[C@H]4C)c4ccccc43)c2)cc1`, the composite z-score is 0.201 (inactive) in experiment [1] and 0.393 with XIP peptide (Xip251-270). Moreover, the z-score in experiment [2] was -2.65; in experiment [3], -3.85 (inactive); in experiment [4] it was 0.103 (inactive); in experiment [5] it was 0.199 (inactive).
Take `COC(=O)c1c(CC[C@@H](CO)NC(=O)N[C@@H](Cc2ccccc2)Cn2cc(C3(O)CCCCC3)nn2)oc(C(C)=O)c1C(=O)OC`: the composite z-score in experiment [1] is 0.295 (inactive); in the experiment on XIP peptide (Xip251-270), 0.536. Moreover, the z-score in experiment [2] was -2.48; in experiment [3], -5.32 (inactive); in experiment [4] it was -0.0682 (inactive); in experiment [5], -0.145 (inactive).
For the compound `COc1cccc(C(=O)O[C@H]2CC[C@]3(C)C4=C(CCC3C2(C)C)[C@]2(C)CC[C@H]([C@H](C)CCCC(C)C)[C@@]2(C)CC4)c1` (some centres not stated), the composite z-score was -0.019 (inactive) in experiment [1] and -0.519 with XIP peptide (Xip251-270). Further, the z-score in experiment [2] was -0.0127; in experiment [3], -0.87 (inactive); in experiment [4], 0.811 (inactive); in experiment [5], 1.77 (inactive).
`O=C1O[C@H](c2ccccc2)[C@H](c2ccccc2)N2[C@H]1[C@@H](C(=O)O)[C@]1(C(=O)Nc3ccc(C#CC4=CCCCC4)cc31)[C@H]2c1ccc(OCCO)cc1`: the composite z-score in experiment [1] was 0.4 (inactive); with XIP peptide (Xip251-270), 0.813. For the same compound, the z-score in experiment [2] is -0.656; in experiment [3], -5.08 (inactive); in experiment [4], 0.222 (inactive); in experiment [5] it was -0.0216 (inactive).
Regarding `C=CCOC(=O)[C@H]1[C@@H]2C(=O)O[C@@H](c3ccccc3)[C@@H](c3ccccc3)N2[C@@H](c2ccc(OCCOC(=O)[C@@H]3C[C@@H]4C(=O)NCC(=O)N4[C@@H]3c3ccc(O)cc3)cc2)[C@]12C(=O)Nc1ccccc12`, the composite z-score in experiment [1] is 0.941 (inactive); in the experiment on XIP peptide (Xip251-270), 0.854. For the same compound, the z-score in experiment [2] is -1.86; in experiment [3] it was 0.503 (inactive); in experiment [4], -0.341 (inactive); in experiment [5], 0.559 (inactive).
`Cc1ccccc1C(O)C1C=CC2C(=O)N(C)C(=O)C2N1N1CCCCC1` (configuration not stated): the composite z-score in experiment [1] is 0.547 (inactive); in the experiment on XIP peptide (Xip251-270) it was 0.576. For the same compound, the z-score is 0.737 in experiment [2], -6.67 (inactive) in experiment [3], 0.193 (inactive) in experiment [4] and -0.0403 (inactive) in experiment [5].
In the case of `COC(=O)[C@@]1(Cc2ccccc2)[C@H]2c3cc(C(=O)N4CCCC4)n(Cc4ccc(C)o4)c3C[C@H]2CN1C(=O)c1ccccc1`, the composite z-score in experiment [1] is 1.04 (inactive); in the experiment on XIP peptide (Xip251-270), 0.814. Also, the z-score in experiment [2] is -1.11; in experiment [3], -4.62 (inactive); in experiment [4] it was 0.56 (inactive); in experiment [5] it was 0.421 (inactive).
As for `COc1ccc(CCNC(=O)[C@@]2(c3ccc([N+](=O)[O-])cc3)CC(=O)N(CC34CC5CC(CC(C5)C3)C4)[C@@H]2c2ccc(CO)cc2)cc1`, the composite z-score is 0.349 (inactive) in experiment [1] and 0.735 with XIP peptide (Xip251-270). The z-score is -1.79 in experiment [2], -2.31 (inactive) in experiment [3], -0.42 (inactive) in experiment [4] and -0.458 (inactive) in experiment [5].
Turning to `C=CC[C@@]1(C(=O)O)N=C(c2ccc(OCCCO)cc2)O[C@@H]1c1ccccc1N=[N+]=[N-]`, the composite z-score in experiment [1] was 0.926 (inactive); in the experiment on XIP peptide (Xip251-270) it was 0.823. For the same compound, the z-score in experiment [2] is -0.814; in experiment [3], -6.19 (inactive); in experiment [4] it was 0.103 (inactive); in experiment [5], -0.0861 (inactive).
For `CC(C)c1ccc(NN2C(C(O)c3cccc(O)c3)C=CC3C(=O)N(c4ccccc4)C(=O)C32)cc1` (configuration not stated), the composite z-score was 0.305 (inactive) in experiment [1] and 0.668 in the experiment on XIP peptide (Xip251-270). The z-score is -0.0362 in experiment [2], -4.3 (inactive) in experiment [3], 0.999 (inactive) in experiment [4] and 0.88 (inactive) in experiment [5].
With `COC(=O)c1ccc(C(O)C2C=CC3C(=O)N(c4ccccc4)C(=O)C3N2Nc2ccc(C#N)cc2)o1` (configuration not stated), the values for the composite z-score (in experiment [1]; with XIP peptide (Xip251-270)) were 0.324 (inactive) and 0.37, respectively. Besides, the z-score was 0.229 in experiment [2], -3.24 (inactive) in experiment [3], -0.645 (inactive) in experiment [4] and -0.852 (inactive) in experiment [5].
Take `Cc1ccccc1C(O)C1C=CC2C(=O)N(C)C(=O)C2N1Nc1ccccc1` (configuration not stated): the composite z-score is 0.381 (inactive) in experiment [1] and 0.632 in the experiment with XIP peptide (Xip251-270). Moreover, the z-score in experiment [2] is 1.11; in experiment [3], -3.24 (inactive); in experiment [4], 0.251 (inactive); in experiment [5], -0.594 (inactive).
